# Screening data (PubChem)
# AmpC no deterg = qHTS Inhibitors of AmpC Beta-Lactamase (assay without detergent); P00811; AmpC nitrocefin hydrolysis, absorbance 480 nm, 0.0001% Triton; Potency, µM (series often up to 57.1 µM), for the others: at the highest dose activity change, negative = inhibition, usual class: inhibitors; actives 0.52% (n = 330,000); AID 485341, 2010;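 further: plate controls were no compound for no effect and no enzyme for full effect; nearly all actives have a fitted effect of over 20% in size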
# Target sequence (P00811 whole entry, looked up): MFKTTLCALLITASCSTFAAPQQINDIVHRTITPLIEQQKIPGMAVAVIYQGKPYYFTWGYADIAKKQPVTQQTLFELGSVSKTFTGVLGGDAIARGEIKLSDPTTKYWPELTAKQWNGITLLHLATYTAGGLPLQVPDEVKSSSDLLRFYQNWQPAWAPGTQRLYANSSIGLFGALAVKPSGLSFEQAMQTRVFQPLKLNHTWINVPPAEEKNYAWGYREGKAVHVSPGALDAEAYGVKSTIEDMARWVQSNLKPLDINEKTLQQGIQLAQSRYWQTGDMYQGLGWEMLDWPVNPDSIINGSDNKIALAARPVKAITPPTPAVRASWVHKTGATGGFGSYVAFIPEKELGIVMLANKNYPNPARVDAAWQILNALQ
#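 AmpC (5.3 nM in the dispensed reagent) in 20 mM phosphate pH 7.0 with 0.01% (detergent screen) or 0.0001% Triton X-100 was preincubated with compounds for 15 min at room temperature. Nitrocefin was then added from an 800 uM solution, and hydrolysis was followed at 480 nm.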
# FMDV inh = High Throughput Screening for Foot and Mouth Disease Virus Antivirals; actives 1.2% (n = 410,000); Potency, µM (highest dose often 57.9 µM), without a hit: top-dose activity change, negative = inhibition, actives largely listed as inhibitors; AID 1159524, 2015; FMDV antiviral cell-based qHTS; calls by dose curve; tested in HEK293T cells; further: read-out not given here; nearly all actives have a fitted effect of over 45% in size
# AMA1-RON2 inh = qHTS for Inhibitors of AMA1-RON; Towards Development of Antimalarial Drug Lead: Primary Screen. Plasmodium falciparum AMA1 (3D7) - RON2 peptide interaction. AlphaScreen AMA1-biotinylated RON2 peptide binding. Potency, µM (series often up to 58.2 µM), without a hit: top-dose activity change, negative = inhibition, most hits filed as inhibitors. actives 0.2% (n = 360,000). AID 720542, 2013;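 further: 0% = vehicle wells and -100% = peptide control; nearly all actives have a fitted effect of over 45% in size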
#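 AMA1 (3D7) with his tag at 25 nM final met compounds first, then biotinylated RON2 peptide at 25 nM; detection used donor plus acceptor beads, 10 µg/mL apiece, read by AlphaScreen after 30 min at room temperature.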
# AmpC inh detg = qHTS Inhibitors of AmpC Beta-Lactamase (assay with detergent). P00811. AmpC hydrolysis of nitrocefin, absorbance 480 nm, 0.01% Triton. Potency, µM (series often up to 114 µM), for the others: at the top dose activity change, negative = inhibition, actives largely listed as inhibitors. actives 0.041% (n = 370,000). AID 485294, 2010;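 further: 0% = no-compound wells and -100% = no-enzyme wells; nearly all actives have a fitted effect of over 25% in size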
#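 20 mM phosphate pH 7.0 + 0.01% (detergent screen) or 0.0001% Triton X-100; 5.3 nM AmpC reagent; cpd preinc 15 min RT; nitrocefin (800 uM stock) to start; A480 q20 s × 4 min; Activity was normalised to no-enzyme and no-compound control wells.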
# Sm TGR inh = qHTS Assay for the Inhibitors of Schistosoma Mansoni Peroxiredoxins; purified TGR, DTNB reduction, TNB absorbance 405 nm; Potency, µM (highest dose often 114 µM), for inactives: top-dose activity change, negative = inhibition, hits mostly inhibitors; Schistosoma mansoni thioredoxin glutathione reductase (TGR), Q962Y6; actives 3% (n = 360,000); AID 485364, 2010; further: nearly all actives have a fitted effect of over 60% in size
#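 First, TGR (20 nM dispensed) and NADPH were mixed with compound. Second, a 15 min room-temperature incubation followed. Third, further NADPH and then DTNB were added to start the reaction. Finally, TNB absorbance was monitored kinetically.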
# Starred values were filed as active, the others as inactive; ? = inconclusive; / = no result given. Compounds with a hit are over-represented: about 4.1% of the library has one in this group of screens. Unless noted, the call rests on the fitted dose curve; in most records, active means well fitted curve in the direction sought with a large enough effect; inconclusive means small, poorly fitted or top-dose-only effect, or another doubt; inactive means no such curve, though single readings can be large; an effect the other way counts as inactive or inconclusive. Unless noted, on the % scale 0 is the no-effect control and ±100 the full control effect; potency means the concentration at half of the fitted maximal effect.
SMILES,AmpC no deterg,FMDV inh,AMA1-RON2 inh,AmpC inh detg,Sm TGR inh
CCOc1ccc(/C=C/c2[nH]c(=O)[nH]c(=O)c2[N+](=O)[O-])cc1,-21%,-6%,3%,-10%,-17%
CS(=O)(=O)c1ccc(C(=O)OCc2nnc(-c3ccccc3)o2)cc1[N+](=O)[O-],14%,0%,-18%,-3%,1.4µM*
COc1ccc2c(c1)-c1nc(-n3ncc(C(=O)N(C)CCO)c3C3CC3)ncc1CC2,/,35%,/,/,/
O=C1NC(=S)S/C1=C\c1coc2ccccc2c1=O,-28%,17%,7%,-13%,?
COc1ccccc1NC(=O)N1CCN(C(=O)Nc2ccccc2OC)CC1,-15%,0%,-7%,-12%,-6%
CCN(c1ccccc1)S(=O)(=O)c1cc(NC(=O)CSc2n[nH]c(=O)[nH]c2=O)ccc1Cl,20µM*,-23%,1%,-9%,-19%
O=C(COc1ccc(Br)cc1CO)Nc1ccc(F)cc1,-34%,-5%,15%,-6%,-2%
Brc1ccc(C2Nc3cccc4cccc(c34)N2)cc1,/,-2%,-7%,/,/
CC(=O)NN1C(=O)/C(=C\c2ccc(Br)o2)SC1=S,-16%,?,3%,-3%,25µM*
NC(=O)C(=CNc1nc(-c2ccc(Cl)c(Cl)c2)cs1)C(N)=O,14µM*,/,/,-7%,2.2µM*
CCCCc1cc(=O)oc2cc(C)c3c(C)coc3c12,/,-17%,/,18%,9%
COc1cc(/C=N/NC(=O)c2ccncc2)ccc1OC(=O)c1ccco1,-4%,-7%,21%,-4%,-1%
N#C/C(=C\c1cn(-c2ccccc2)nc1-c1cc2ccccc2o1)c1nc2ccccc2[nH]1,-41%,-4%,30%,-2%,3%
CN(C)S(=O)(=O)c1cccc(NC(=S)N/N=C/c2ccc(O)c(O)c2O)c1,?,0%,-4%,-1%,10µM*
Cc1csc(NC(=O)c2cc3c(s2)CCCCC3)n1,-39%,8.9µM*,-9%,?,-2%
CCCOc1ccc(C2C(C(=O)/C=C/c3ccco3)=C(O)C(=O)N2CCN2CCOCC2)cc1OC (centres undefined),92%,6%,-18%,-4%,8.9µM*
O=C1CCCC2=C1C(c1cccs1)Nc1ccc3ncccc3c12 (centres undefined),-40%,-14%,-2%,4%,-1%
CCN1/C(=C/c2ccc3cc(C)ccc3[n+]2CC)Sc2ccc3sccc3c21,/,35µM*,-8%,/,/
O=C1/C(=C/c2ccco2)CCC1C1CCCC1 (centres undefined),-12%,32%,7%,-12%,50µM*
CCOc1ccc(CN(C)C(=O)CCNC(=O)c2ccco2)cc1,-16%,2%,-11%,8%,-5%
COc1ccccc1N=c1scc(-c2ccc(S(=O)(=O)N3CCCC3)cc2)n1C,/,2.8µM*,/,0%,-21%
COc1ccc(NC(=O)N2CCc3c(sc4c3CCCC4)C2c2ccccc2OC)cc1 (centres undefined),/,-6%,/,-8%,5%
c1ccc(-c2ccc(-c3nc(-c4ccccn4)no3)cc2)cc1,63%,2.8µM*,60%,-1%,-1%
COc1cnc(-c2ccccn2)nc1Oc1ccc(Cl)c2ccccc12,33%,3.2µM*,75%,-6%,11%
CC1CCCC(C)N1C(=O)COC(=O)/C=C/c1ccc(Br)o1 (centres undefined),-3%,19%,-12%,/,/
SMILES,AmpC no deterg,FMDV inh,AMA1-RON2 inh,AmpC inh detg,Sm TGR inh
CC(=O)Nc1ccc(C2C(=O)c3ccccc3C2=O)cc1,74%,20µM*,1%,-1%,-1%
COc1ccccc1N1CCN(Cc2nc(-c3cc(OC)c(OC)c(OC)c3)no2)CC1,/,-26%,/,0%,-22%
CCN1/C(=C\c2ccc3cc(C)ccc3[n+]2CC)Sc2cc(C)c(C)cc21,-9%,?,-30%,-1%,-27%
COc1ccc(-c2cc(C(F)(F)F)nc(SCC(=O)NCCc3ccc(OC)c(OC)c3)n2)cc1,/,-26%,/,27%,-3%
Cc1ccc(N2C(=O)CC(Nc3ccccc3)C2=O)cc1 (centres undefined),-1%,/,-1%,2%,-20%
O=C(c1ccc(CS(=O)c2ccccc2Cl)o1)N1CCCCCC1 (centres undefined),21%,-2%,-8%,3%,40µM*
Cn1c(CNC(=O)c2ccco2)nnc1SCC(=O)c1ccc(F)cc1,-8%,-9%,16%,4%,10µM*
Cc1ccc(C)c(NC(=O)c2nc(S(=O)(=O)Cc3ccc(F)cc3)ncc2Cl)c1,/,28µM*,/,6%,2.5µM*
CCCn1nc(C(=O)Nc2cc(S(=O)(=O)Nc3ccc(OC)cc3)ccc2O)c2ccccc2c1=O,1.6µM*,5%,33%,/,/
Cc1ccc(/C=N/n2c(-c3cccnc3)n[nH]c2=S)o1,-26%,-17%,52%,1%,28µM*
Cn1c(=O)c(-c2cccc(C#N)c2)nc2cnc(Oc3ccccc3)nc21,/,-7%,/,/,/
CCc1ccc(CCC(=O)Nc2nccs2)o1,-39%,20%,-11%,12%,32µM*
COC1=NS(=O)(=O)c2ccccc21,-15%,-10%,12%,-8%,1%
CCNC(=O)CN1c2cccc3cccc(c23)S1(=O)=O,-10%,-4%,9%,5%,4%
COc1ccccc1C(=O)NC(=S)Nc1cccc2cc(O)ccc12,/,1%,7%,/,/
COc1ccc(-c2nc3c(Cl)cc(C(F)(F)F)cn3c2Cc2cccc(F)c2)cc1OC,/,-6%,46%,/,/
Cc1nn(-c2ccc(F)cc2)c(C)c1CNC(=O)c1ccc(-n2cc(NC(=O)c3ccoc3)cn2)cc1,/,-10%,/,/,/
COc1ccc2nc(C)cc(Sc3nc4ccccc4s3)c2c1,86%,16µM*,7%,-7%,-19%
CC1CCCCC1NC(=O)Cc1ccc(S(=O)(=O)N2CCOCC2)s1 (centres undefined),35µM*,-2%,9%,?,4%
